Source: PubChem BioAssay
Hits are enriched below; roughly 1.5% of the tested compounds scored in any of these assays.
PLC-gamma1 inh = PLC-gamma1 enzyme inhibitors, primary screen, biochemical, fluorescence, purified enzyme; 1-phosphatidylinositol 4,5-bisphosphate phosphodiesterase gamma-1 (Homo sapiens), P19174; fluorogenic substrate; inhibition, % at 12.2 µM; hit rate 0.84% among 370,000; AID 720700, 2013; in the data active = inhibition above about 9.5%
Target sequence (P19174 whole entry, looked up): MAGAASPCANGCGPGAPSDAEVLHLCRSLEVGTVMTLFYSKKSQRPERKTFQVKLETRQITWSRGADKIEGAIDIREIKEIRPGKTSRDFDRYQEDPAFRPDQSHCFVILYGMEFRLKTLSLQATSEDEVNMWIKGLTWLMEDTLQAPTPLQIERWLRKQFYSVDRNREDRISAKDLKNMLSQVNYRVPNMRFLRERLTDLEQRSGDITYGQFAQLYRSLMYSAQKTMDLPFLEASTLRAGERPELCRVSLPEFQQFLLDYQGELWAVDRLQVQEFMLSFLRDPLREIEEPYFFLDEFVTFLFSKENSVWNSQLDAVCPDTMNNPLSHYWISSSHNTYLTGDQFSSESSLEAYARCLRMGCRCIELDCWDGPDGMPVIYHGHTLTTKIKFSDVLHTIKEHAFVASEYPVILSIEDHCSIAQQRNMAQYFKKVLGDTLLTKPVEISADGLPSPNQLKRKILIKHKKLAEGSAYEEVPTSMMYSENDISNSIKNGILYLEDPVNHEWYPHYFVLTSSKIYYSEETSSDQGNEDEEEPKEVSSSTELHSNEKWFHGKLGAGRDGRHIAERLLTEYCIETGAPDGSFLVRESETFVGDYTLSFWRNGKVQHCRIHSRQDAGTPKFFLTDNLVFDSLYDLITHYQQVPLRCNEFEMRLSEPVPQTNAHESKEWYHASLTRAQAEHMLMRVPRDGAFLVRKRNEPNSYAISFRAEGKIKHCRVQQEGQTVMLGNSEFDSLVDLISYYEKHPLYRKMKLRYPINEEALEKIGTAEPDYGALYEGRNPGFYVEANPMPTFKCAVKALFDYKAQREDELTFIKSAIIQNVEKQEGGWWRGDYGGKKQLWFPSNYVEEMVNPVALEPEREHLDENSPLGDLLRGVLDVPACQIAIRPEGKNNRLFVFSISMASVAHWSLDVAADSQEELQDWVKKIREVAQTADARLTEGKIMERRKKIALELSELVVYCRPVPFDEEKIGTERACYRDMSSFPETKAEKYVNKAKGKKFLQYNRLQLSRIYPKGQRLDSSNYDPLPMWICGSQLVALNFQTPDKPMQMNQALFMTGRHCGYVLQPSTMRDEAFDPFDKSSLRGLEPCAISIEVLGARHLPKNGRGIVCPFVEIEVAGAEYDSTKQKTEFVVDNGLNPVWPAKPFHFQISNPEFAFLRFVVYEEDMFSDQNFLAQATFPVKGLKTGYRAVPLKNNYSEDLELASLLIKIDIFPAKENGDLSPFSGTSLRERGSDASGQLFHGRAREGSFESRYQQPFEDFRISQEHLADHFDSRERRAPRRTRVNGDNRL
HGIII-sPLA2 inh = human group III sPLA2 inhibitors, primary screen, biochemical, QFRET, BODIPY PC-A2 liposome substrate. QFRET BODIPY PC-A2 liposome hydrolysis, fluorescence. inhibition, % at 12.2 µM. hit rate 0.56% among 370,000;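 active = inhibition above mean plus 3 SD of compounds lying within the high and low control bounds, cut at about 19% in these data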;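 also: 0% = median of test compound wells and 100% = no enzyme DMSO wells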
PLC-beta3 inh = human PLC-beta3 inhibitors, primary screen, biochemical, fluorescence | inhibition, % at 12.2 µM | Purified PLC-beta3, fluorogenic substrate | 1-phosphatidylinositol 4,5-bisphosphate phosphodiesterase beta-3 (Homo sapiens), Q01970 | hit rate 0.18% among 370,000; in the data active = inhibition above about 11%;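 also: 0% = median of compound wells on plate and 100% = full blocker control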
DAGLB inhibitor = DAGLB lipase inhibitors, primary screen, biochemical, fluorescence, HTS; HEK293T DAGLB membrane lysate, EnzChek fluorogenic substrate; Diacylglycerol lipase-beta (Homo sapiens), Q8NCG7; inhibition, % at 5.17 µM; hit rate 0.059% among 340,000; in the data active = inhibition above about 34%;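 also: 0% = enzyme with vehicle and 100% = wells lacking enzyme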
sPLA2 confirm = human group III sPLA2 inhibitors, confirmation, biochemical, QFRET, triplicate; shares compounds with HGIII-sPLA2 inh; inhibition, % at 12.2 µM; recombinant hGIII-sPLA2, BODIPY PC-A2 QFRET fluorescence; hit rate 34% among 2,000; AID 743280, 2014;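 active = mean inhibition across triplicates above the hit cutoff set in the earlier primary screen, cut at about 19% in these data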;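 also: 0% = enzyme with DMSO and 100% = DMSO wells lacking enzyme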
BODIPY interf = 535nm fluorescence optical interference, confirmation, artefact control for HGIII-sPLA2 inhibitor project, biochemical, QFRET; AID 743282, 2014; hit rate 8.5% among 2,000; shares compounds with HGIII-sPLA2 inh; inhibition, % at 12.2 µM; BODIPY FL product fluorescence interference;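 active = average inhibition above the solvent-only control mean plus 3 SD, cut at about 6% in these data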;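 also: 0% = DMSO with substrate plus product and 100% = DMSO with substrate alone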
An asterisk follows results filed as active; i = inactive; / = no result given; ! = not active in a repeat.

SMILES	PLC-gamma1 inh	HGIII-sPLA2 inh	PLC-beta3 inh	DAGLB inhibitor	sPLA2 confirm	BODIPY interf
COc1cc([N+](=O)[O-])ccc1N	4.9	28.4*	0.6	2.8	2.2	-4.2
CCc1csc(N2[C@H](CN(CCOC)S(=O)(=O)c3ccccc3[N+](=O)[O-])[C@H](c3ccccc3)[C@@H]2CO)n1	-0.4	0.8	-2.9	/	/	/
COC(=O)c1cc(C(=O)Nc2nc3ccccc3[nH]2)cc([N+](=O)[O-])c1	-7.6	29.0*	-12.9	2.9	14.8	7.0*
CC(COc1ccccc1C#N)CN1CCC(C(O)(c2ccccc2)c2ccccc2)CC1 (stereo not drawn)	0.5	-19.9	3.2	/	/	/
O=C1CC(N2CCCN(Cc3ccccc3)CC2)=NC(=O)N1c1ccc(Br)cc1	-5.2	0.6	-4.5	/	/	/
O=S(=O)(/N=C(/Nc1cc(N2CCOCC2)ncn1)c1ccc(F)cc1)c1ccccc1	-3.5	19.6*!	1.4	1.2	3.7	-5.7
CC1CC(O)(CC(O)(c2ccccc2)c2ccccc2)C(C)CN1C (stereo not drawn)	6.5	19.3*	-5.1	-1.4	-12.8	-15.8
COC(=O)c1ccc(NC(=S)NC(=O)c2cccnc2)cc1	0.2	21.3*	-7.3	-0.5	13.4	-4.3
COc1ccc2c(c1)C1NC(=S)N[C@@](C)(O2)C1C(=O)Nc1ccccc1 (stereo partly drawn)	-2.0	20.9*	0.5	-1.6	23.9*	-3.3
COc1ccc(C(CCNCc2ccc(OC(C)C)cc2)c2ccccc2OC)cc1 (stereo not drawn)	5.8	-4.7	4.5	-8.2	/	/
CC(C)c1onc(C(=O)N(C)Cc2ccccc2)c1[N+](=O)[O-]	3.7	21.7*	1.8	-0.3	-4.5	1.2
Oc1cccc(/C=N/NC(=S)Nc2cccnc2)c1O	-22.2	34.3*	-37.3	15.2	20.8*	2.3
C[C@H]1COc2cc(N3CCCC3)ccc2S(=O)(=O)N1C	1.4	-1.2	-2.2	/	/	/
Cc1cc2ncn(N)c2cc1C	4.2	90.4*	4.9	1.1	-1.2	-6.7
Cn1cccc1C(=O)N1CCN(S(=O)(=O)c2cccc3ccccc23)CC1	-1.6	-5.8	0.3	/	/	/
Cc1ccc(S(=O)(=O)NCCSc2nncn2C)cc1	1.7	13.0	-5.6	1.0	/	/
CNC(=S)NNC(=O)c1cccc(C(F)(F)F)c1	-2.6	6.0	0.3	-2.4	/	/
COC(=O)c1ccc(C(=O)OC)c(NC(=S)N2CCC(C)CC2)c1	-204.0	22.4*	-202.8	-4.9	6.6	-6.2
Cc1ncc([N+](=O)[O-])n1CCOC(=O)NC(NCc1ccccc1)C(Cl)(Cl)Cl (stereo not drawn)	2.6	6.8	1.3	2.0	/	/
CC(C)(C)NC(=S)NNC(=O)c1ccc2ncccc2c1	-3.2	13.5	-10.3	-1.1	/	/
CCC1(CC)Cc2ccccc2C(CC(=O)N2CCOCC2)=N1	7.7	19.6*	5.3	1.4	18.6	-10.3
CC(=O)O[C@@H]1CCC[C@@]2(C(=O)N(Cc3ccccc3)c3ccc(-c4c(C)noc4C)cc32)[C@H]1NC(=O)CCc1ccccc1	2.2	-20.9	4.8	/	/	/
C(/C=C\c1ccco1)=NN1CCN(Cc2cccc3ccccc23)CC1	2.0	10.2	-2.5	/	/	/
CN(C)c1cccc(-c2cnc(N3CCC(C(N)=O)CC3)s2)c1	-44.0	8.6	-59.7	/	/	/
CC(C)(C)c1cc(Cl)c(O)c(NC(=S)NC(=O)c2cccnc2)c1	4.3	24.5*	-5.2	8.4	22.8*	0.8
CC1(C)Cc2ccccc2-c2nnnn21	0.8	23.0*	-4.0	2.5	4.5	-3.5
